mHTT CaM bind – disrupts binding of mutant huntingtin to calmodulin; inhibition, % at 15 µM; AlphaScreen His-mHTT/GST-CaM binding, luminescence; 190,000 tested, 3.6% active; P42858;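 note: 0% = both proteins with DMSO and 100% = one protein alone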
Pf apPOL inh – Pf-apPOL DNA polymerase inhibition | Recombinant Pf-apPOL, molecular beacon fluorescence, 1.5 h | inhibition, % at 10 µM | 210,000 tested, 0.25% active
* marks the source's active call; other numbers are inactive results; · = no result shown. A selection: hits, their analogues and other compounds. The true share with any hit is near 3.5%. Cut-off read from the data, not from the text of the source: active = inhibition above about 50%; inactive = the rest.

SMILES | mHTT CaM bind | Pf apPOL inh
CC(=O)N1CCc2[nH]c3ccc(C(=O)NCc4ccc(N5CCOCC5)cc4)cc3c2C1 | 55.5* | -3.4
COc1ccc(/C=C2/SC(=Nc3ccccc3Cl)NC2=O)c(OC)c1 | 46.0 | 0.4
CCOc1ccc(-c2nnc(Nc3ccc(OC)c(C(=O)NC)c3)c3ccccc23)cc1 | 69.0* | 8.2
Nc1c(C(=O)Nc2nccs2)sc2nc3c(cc12)CCCCC3 | 63.7* | 5.5
Cc1nc(O)c(C(c2cccc([N+](=O)[O-])c2)c2c(O)nc(C)[nH]c2=O)c(=O)[nH]1 | 3.0 | 2.2
CCCCN(C)CCCNC(=O)CC(C(=O)N1CCc2ccccc21)n1ccnc1 (stereo unspecified) | -3.0 | -13.5
O=C(NC1CCCCCC1)C1CCCN(S(=O)(=O)c2ccc(Br)s2)C1 (stereo unspecified) | -1.0 | -0.8
COC(=O)C(C)NC(=O)N1CCC2(CC1)Nc1ccccc1-n1cccc12 (stereo unspecified) | 54.7* | 3.1
COc1cc([N+](=O)[O-])cc(C=Nc2ncccc2O)c1O | 72.0* | 2.6
C=CCc1cc(OC)ccc1OCCCCN1CCCC1 | -0.9 | -6.6
CNC(=O)c1c(N=Cc2ccccc2O)sc2c1CCCC2 | 61.0* | 6.4
COc1cc(NC(=O)Cc2ccc(OC)c(OC)c2)c2ncccc2c1 | 15.0 | -4.5
CC(Oc1cc2oc(=O)cc(-c3ccccc3)c2cc1Cl)C(=O)O (stereo unspecified) | 100.0* | -1.1
Clc1ccc(N2Cc3ccccc3C2)cc1Cl | 87.0* | -2.0
Cc1c(C(=O)N2CCN(c3ccc(C(F)(F)F)cc3[N+](=O)[O-])CC2)oc2ccccc12 | 10.0 | -2.2
COc1cc(C(c2c(C)[nH][nH]c2=O)c2c(C)[nH][nH]c2=O)ccc1O | 6.0 | 0.3
Nc1c(C(=O)Nc2ccc(Br)cn2)sc2nc3c(cc12)CCCCCC3 | -10.0 | -5.4
O=C(c1ccccc1)N1CCC2(CC1)NC(=O)N(Cc1ccccc1Cl)C2=O | 8.7 | -3.3
COc1ccc(N2CC(c3nnc(NC(=O)c4ccccc4)o3)CC2=O)cc1 (stereo unspecified) | 19.1 | 0.9
Nc1ccc2nc(-c3cc(Cl)c(N)c(Cl)c3)[nH]c2c1 | 54.0* | 1.9
CCc1ccc(NC(=O)N2CCc3nc(C)ncc3C2)cc1 | 7.0 | -10.4
N=c1c(C(=O)NCc2cccnc2)cc2c(=O)n3ccccc3nc2n1Cc1ccco1 | 4.0 | -8.5
Cc1cc(F)ccc1NC(=O)Cc1nc(-c2ccccn2)n[nH]1 | 99.2* | -12.2
COc1cc(C(=O)Oc2cc(C)c3c(c2)OC(=Cc2cccnc2)C3=O)cc(OC)c1OC | -2.0 | -3.5
CCC1(C)N=C(c2ccc3c(c2)OCO3)CC(c2ccccc2O)N1 (stereo unspecified) | 83.0* | -5.1
SMILES | mHTT CaM bind | Pf apPOL inh
O=C(CSc1nccn1-c1cccc(Cl)c1)Nc1ccccc1C(F)(F)F | 17.0 | -8.6
CC(C)(C)N1COc2ccc3c4c(oc3c2C1)C(=O)c1ccccc1C4=O | 33.4 | 30.6
CSc1nnc2c(n1)OC(c1ccc(Br)s1)Nc1ccccc1-2 (stereo unspecified) | 57.0* | -3.3
CCCN1CCCc2cc(CCNC(=O)C(=O)Nc3cccc(SC)c3)ccc21 | 65.4* | -2.2
CC(C)Sc1ccc(C(F)(F)F)cc1[N+](=O)[O-] | · | -31.0
COc1cc(/C=C2\NC(=O)NC2=O)cc(Cl)c1OCc1cccc(C(=O)O)c1 | 6.0 | -3.5
COc1cccc2c1OC(c1cccc(Cl)c1)N1N=C(c3ccco3)CC21 (stereo unspecified) | 12.0 | -28.2
COc1ccccc1CNC(=O)CN(C)S(=O)(=O)c1ccc2[nH]c3c(c2c1)CCCC3 | 57.8* | -2.0
Cc1ccccc1C(=O)Nc1ccc(N2CCCC2)cc1 | 33.5 | -33.7
O=C1NN(c2ccc(Cl)c(Cl)c2)C(=O)/C1=C/c1ccc(-c2cccc(C(=O)O)c2)o1 | 17.0 | -3.5
CC1=CC(c2ccc(Cl)cc2)n2nc(NC(=O)c3ccccc3)nc2N1 (stereo unspecified) | 16.0 | 1.8
O=[N+]([O-])c1cc2c(cc1C=Nc1ccc(Nc3ccccc3)cc1)OCO2 | 85.0* | -1.3
CC(C)CC(Nc1ncnc2ccc(Br)cc12)C(=O)O (stereo unspecified) | 2.0 | -33.2
NC(=O)NCC(=O)NC(Cc1cnc[nH]1)C(=O)O (stereo unspecified) | -7.0 | ·
Cc1cccc(-n2nc3c(c2NC(=O)c2ccco2)CSC3)c1 | 72.0* | 2.5
COc1ccccc1N1CCN(CCNS(C)(=O)=O)CC1 | -3.9 | -3.8
Cc1cc(-c2cc(Cl)ccc2O)n[nH]1 | 5.5 | -4.0

Screening results as filed in PubChem BioAssay.
